# Laboratory results as given in PubChem BioAssay AID1645859 (Buhrlage Lab, Dana-Farber Cancer Institute and Novartis …, 2021).
# About 95 (0.2%) of roughly 47,000 compounds were called active. Many of the other results were omitted from the sample, so actives are more common in it than they were. Values without a mark were called inactive. No stated cut-off is given here; in the data, active means inhibition above about 30%; inactive means the rest.
# Target: Ubiquitin carboxyl-terminal hydrolase isozyme L1 (Homo sapiens) (UniProt P09936)
# Sequence (P09936 whole entry, looked up): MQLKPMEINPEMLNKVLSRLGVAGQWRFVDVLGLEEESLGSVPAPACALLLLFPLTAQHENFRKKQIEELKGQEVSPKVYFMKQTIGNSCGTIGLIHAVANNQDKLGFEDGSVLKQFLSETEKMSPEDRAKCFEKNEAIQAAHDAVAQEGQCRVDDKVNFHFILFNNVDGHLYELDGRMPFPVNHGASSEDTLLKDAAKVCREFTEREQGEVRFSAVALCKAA
# Assay: blocks human UCHL1 ubiquitin-rhodamine cleavage (AID 1645859)
# Conditions: purified UCHL1, Ub-rhodamine cleavage fluorescence; at 20 µM; active compounds read high
row,Compound,inhibition
1,Cn1cc(N2CCC3(CCN(C(=O)c4ccc(F)cc4)CC3)C2=O)cn1,0.646%
2,COc1cccc(C(=O)NC2CC(=O)N(c3ccc(F)cc3)C2)c1OC (stereo unspecified),0.016%
3,O=C1COC2(CCN(C(=O)C3(c4ccccc4)CCOCC3)C2)CN1c1ccc(F)cc1 (stereo unspecified),2.68%
4,Cc1nc(NCCO)c2sc3nc4c(cc3c2n1)COC(C)(C)C4,3.92%
5,Fc1cc(F)cc(-c2noc3ncnc(N(Cc4ccco4)CC4CCCO4)c23)c1 (stereo unspecified),0.782%
6,O=C(NCCN1CCOCC1)C1CCN(c2ccc(N3CCCCC3)nn2)CC1,-0.229%
7,Cn1cc2nc(SCC(=O)NCc3ccc(Cl)cc3)n(CC3CC3)c(=O)c2n1,-3.8%
8,Cc1cc(C)n2nc(C(=O)N3CCCC(c4[nH]ncc4C)C3)cc2n1 (stereo unspecified),-2.57%
9,O=C(NC1CCOCC1)N[C@H]1C[C@H]2CN(Cc3ccccc3)Cc3ccccc3CN2C1,1.49%
10,Cc1ccccc1Cn1cc(/C=C2/C(=N)N3N=C(COc4ccccc4)SC3=NC2=O)c2ccccc21,-1.05%
11,CCc1ccc(C2CN3C(=O)CN(CCN4CCOCC4)C(=O)[C@]3(C)c3[nH]c4ccccc4c32)cc1 (stereo partly specified),7.01%
12,CCn1nccc1-c1cccc(-c2noc(-c3ccccn3)n2)c1,3.84%
13,COc1ccc(C(=O)N2CCCC(c3ccnc(=O)[nH]3)C2)cn1 (stereo unspecified),-1.26%
14,O=C(Cc1ccccc1Cl)Nc1ccc(N2CCOCC2)cc1,2.8%
15,CN(C)c1ncc(CN2CCN(C)C(c3ccccc3)C2)cn1 (stereo unspecified),-0.428%
16,O=C(NCCc1ccccc1)c1ccc2c(=O)n(Cc3ccco3)c(=O)n(Cc3cccc([N+](=O)[O-])c3)c2c1,23%
17,Cc1nc(N2CCOCC2)ncc1-c1cc(=O)[nH]c(N2CCC(Cc3ccccc3)CC2)n1,5.31%
18,COCCNC(=O)c1cc(-c2ccn(C3CCCC3)n2)n2ccccc12,-0.227%
19,Cc1ccc(C(=O)N2CCc3cc(-c4csc(NC(=O)CNc5ccccc5)n4)ccc32)cc1,-0.728%

row,Compound,inhibition
1,O=C(Cn1cnc(S(=O)(=O)N2CCc3ccccc32)c1)Nc1ccc2c(c1)OCO2,-7.24%
2,Cc1sc2ncn(CC(=O)N3c4ccccc4CC3C)c(=O)c2c1C (stereo unspecified),-2.03%
3,O=C1NC(=O)N2Cc3ccccc3CN(C(=O)c3ccc(Cl)cc3)CC12 (stereo unspecified),0.947%
4,Cc1ccc(C)c(S(=O)(=O)NCC(c2ccc3c(c2)CCN3C)N2CCCC2)c1 (stereo unspecified),-2.82%
5,CC(C)c1cc(N2CCCCC2)nc(-c2ccccn2)n1,-3.77%
6,CCc1nnc2ccc(C(=O)N3CCN(c4ccccn4)CC3)cn12,1.5%
7,O=C(C1=Cc2ccccc2OC1)N1CCN(c2ccccc2)CC1,0.226%
8,O=C(c1cc2occc2c(Nc2ccc(F)cc2)n1)N1CCN(C(=O)c2ccco2)CC1,3.68%
9,O=C1C(O)=C(c2ccc(O)c(O)c2)C(=O)C(O)=C1c1ccccc1,13.7%
10,CNCC(=O)N1CCCC(c2nc(C)cc(Nc3cccc(C)n3)n2)C1 (stereo unspecified),0.00326%
11,Cc1ccc(CN2C[C@H]3C[C@H](C(=O)NC(C)C)[C@@H](C2)O3)o1,2.08%
12,COc1ccc(NC(=O)c2cnc(N3CCCC3)nc2C)cc1OC,2.41%
13,O=C(C1CCCN(S(=O)(=O)c2ccccc2)C1)N1CCN(CCc2ccccn2)CC1 (stereo unspecified),-1.48%
14,C=C1CCC2[C@](C)(CCC[C@]2(C)C(=O)OC)[C@H]1CCc1ccoc1/C=C/C(=O)O (stereo partly specified),9.97%
15,CC(C)[C@H](NC(=O)[C@@H]1Cc2c([nH]c3ccccc23)C2c3ccccc3C(=O)N21)C(=O)NCCc1ccccc1 (stereo partly specified),0.101%
16,CCOC(=O)C(Cc1ccccc1)NC(=O)CCC(=O)c1ccc(OC)cc1 (stereo unspecified),1.4%
17,Cc1nn(CCC(=O)Nc2ccccc2F)c(C)c1S(=O)(=O)N1CCOCC1,-2.99%
18,O=C(C1CCN(c2nc3ccc(-c4cccnc4)nc3s2)CC1)N1CCOCC1,-0.864%
19,CC(=O)OC(C)[C@]12C=C(C)[C@H]3[C@H](C)[C@@H](O[C@H]4CC[C@@H](O)[C@@H](C)O4)C4=CC(=O)C=C(N1C(=O)[C@@](C)(O)C2=O)[C@]43O (stereo partly specified),-4.12%

row,Compound,inhibition
1,O=C(Nc1nc2nc(-c3ccccc3)cc(=O)n2[nH]1)C1CCCCC1,4.88%
2,Cc1nnc(OCC(=O)Nc2ccc(OC(F)(F)F)cc2)c2ccccc12,8.69%
3,CC(C)c1ccc(C2CC(=O)c3cn[nH]c3C2)cc1 (stereo unspecified),0.362%
4,Cc1cc(NC(=O)c2ccc(C(=O)N(C3CCCCC3)C3CCCCC3)cc2)cc(C)c1O,4.77%
5,Cc1ccc(C)c(NC(=O)C(Sc2nnc(-c3ccccc3)n2C)c2ccccc2)c1 (stereo unspecified),0.846%
6,Cc1nc(Nc2ccccn2)cc(C2CCCN2Cc2ncc[nH]2)n1 (stereo unspecified),-2.35%
7,CC(C)(C)CN1CC[C@H](c2nnc(-c3cccnc3)o2)C1,-3.12%
8,COc1cccc(CNC(=O)CN2C(=O)CCc3cc(Br)ccc32)c1,3.25%
9,O=C(C1CCCN(c2cnc3nccnc3c2)C1)N1CCCCCC1 (stereo unspecified),-42.4%
10,Cc1ccc(C(=O)N2CCN3Cc4ccccc4N(C)CC3C2)cc1 (stereo unspecified),-155%
11,Cc1ccc(CNc2nc3nc(CN4CCc5ccccc5C4)cc(=O)n3[nH]2)cc1,-0.288%
12,c1ccc2c(c1)NCCC(c1ccc3c(c1)OCO3)N2 (stereo unspecified),-0.387%
13,O=C1C2Cc3c([nH]c4ccccc34)C(c3ccccc3)N2C(=O)CN1C1CCCCC1 (stereo unspecified),5.95%
14,Cc1ccc(-n2cc(-c3noc(C(=O)Nc4ccc(F)cc4C)n3)nn2)cc1,38.3% (active)
15,Cc1ccccc1NC(=O)Cc1csc2nc(-c3ccc(F)cc3)cn12,6.49%
16,Cc1cccc(CNC(=O)C2CCCN(S(=O)(=O)Cc3ccc(F)cc3)C2)c1 (stereo unspecified),3.47%
17,O=C(O)c1ccccc1-c1ccccc1C(=O)Nc1ccccc1O,1.93%
18,CO[C@H]1C[C@@H]2CC[C@@H](C)[C@@](O)(O2)C(=O)C(=O)N2CCCC[C@H]2C(=O)O[C@H]([C@H](C)C[C@@H]2CC[C@@H](O)[C@H](OC)C2)CC(=O)[C@H](C)/C=C(\C)[C@@H](O)[C@@H](OC)C(=O)[C@H](C)C[C@H](C)/C=C/C=CC=C1C,6.78%
